# Some of the results follow. Values without a mark were called inactive. Activity calls are given as the source filed them.
# Key:
# [1] = target: Inward rectifier potassium channel 2 (Mus musculus) (UniProt P35561); assay: mouse Kir2.1 channel blockers, retest, confirmation, cell-based, FluxOR thallium flux, duplicate (AID 2032;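 active means Primary-screen hit whose thallium flux fell at least 3 control SD below untreated wells in both duplicates, with normal baseline fluorescence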); details: Kir2.1-expressing cells, FluxOR thallium flux fluorescence, at 10 µM; hits give low values
# [2] = nonspecific thallium flux effects in parental HEK293 cells, confirmation, counter-screen for Kir2.1 inhibitor project, cell-based, FluxOR thallium flux, duplicate, single concentration (AID 2105;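 active means dye signal at least 3 control SD above or below untreated wells in both duplicates, raw fluorescence within 3, either direction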;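 on FluxOR signal as % of negative control (100 = no effect): percent is based on the flux ratio of peak minus minimum fluorescence over baseline F0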); details: FluxOR thallium flux fluorescence, at 10 µM; 0% = unstimulated blank wells
# [3] = target: Voltage-gated inwardly rectifying potassium channel KCNH2 (Homo sapiens) (UniProt Q12809); assay: hERG channel inhibition, counter-screen for Kir2.1 inhibitor project, cell-based, thallium flux (AID 2236); details: hERG-expressing cells, at 10 µM; hits give high values;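 further: host cells are CHO cells stably expressing hERG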
# [4] = target: Potassium channel subfamily K member 9 (Homo sapiens) (UniProt Q9NPC2); assay: KCNK9 channel inhibition, selectivity assay for Kir2.1 inhibitor project, cell-based (AID 2329); details: KCNK9-expressing cells, ion flux inhibition, at 10 µM; hits give high values
# [5] = target: Inward rectifier potassium channel 2 (Mus musculus) (UniProt P35561); assay: mouse Kir2.1 channel blockers, Kir2.1 inhibitor project, cell-based, secondary, automated electrophysiology (AID 463252); details: Kir2.1 cells, automated patch-clamp current inhibition, at 25 µM; hits give high values
# [6] = nonspecific thallium flux increase in parental CHO-K1, confirmation, counter-screen for KCNQ2 potentiator project, cell-based, FluxOR thallium flux, duplicate (AID 2282;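 active means signal rise of at least 3 SD above the untreated control mean, in both duplicate wells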;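 further: counter screen of KCNQ2 potentiator hits so any rise reflects channel-independent effects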); details: parental CHO-K1 cells, FluxOR thallium flux fluorescence; at 10 µM; hits give high values; zero = vehicle mean+3SD, 100% = vehicle-minus-blank window
# [7] = target: Potassium voltage-gated channel subfamily KQT member 1 (Homo sapiens) (UniProt P51787); assay: human KCNQ1 channel potentiation off-target, confirmation, selectivity assay for KCNQ2 potentiator project, cell-based, CHO, FluxOR thallium flux (AID 2283;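 active means fluorescence ratio rise of at least 3 SD of vehicle wells above their mean, in both replicate wells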;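 further: 0% = vehicle mean plus 3 SD and 100% = vehicle minus unstimulated blank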); details: CHO KCNQ1 stable, FluxOR thallium flux fluorescence; at 10 µM; hits give high values; beyond 3SD, as % of vehicle-control signal
# [8] = target: Potassium voltage-gated channel subfamily KQT member 2 (Rattus norvegicus) (UniProt O88943); assay: rat KCNQ2 channel potentiators, confirmation, cell-based, CHO, FluxOR thallium flux, duplicate (AID 2287;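 active means fluorescence ratio rising 3 SD or more over the vehicle control mean in both replicates, plus primary screen hit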;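 further: peak minus minimum thallium fluorescence divided by baseline after K/Tl stimulus; 0% = vehicle mean plus 3 SD and 100% = vehicle minus unstimulated blank difference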); details: CHO-KCNQ2 cells, FluxOR thallium flux fluorescence; at 10 µM; hits give high values
# [9] = target: Inward rectifier potassium channel 2 (Mus musculus) (UniProt P35561); assay: PubChem AID 2345; details: HEK293 Kir2.1, FluxOR thallium flux fluorescence; at 10 µM; hits give high values;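 further: 0% = vehicle mean plus 3 SD and 100% = vehicle minus no-stimulus blank window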
# [10] = target: Potassium voltage-gated channel subfamily KQT member 2 (Rattus norvegicus) (UniProt O88943); assay: potentiators of retigabine-insensitive KCNQ2 W236L, mechanism study for KCNQ2 potentiator project, cell-based, rat KCNQ2 W236L, CHO, automated patch clamp (AID 2558;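 active means current increase at least 3 SD of the untreated controls above them in both duplicate recordings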); details: at 25 µM; outcome: automated patch clamp current
# Inward rectifier potassium channel 2 (Mus musculus), sequence (P35561 whole entry, looked up): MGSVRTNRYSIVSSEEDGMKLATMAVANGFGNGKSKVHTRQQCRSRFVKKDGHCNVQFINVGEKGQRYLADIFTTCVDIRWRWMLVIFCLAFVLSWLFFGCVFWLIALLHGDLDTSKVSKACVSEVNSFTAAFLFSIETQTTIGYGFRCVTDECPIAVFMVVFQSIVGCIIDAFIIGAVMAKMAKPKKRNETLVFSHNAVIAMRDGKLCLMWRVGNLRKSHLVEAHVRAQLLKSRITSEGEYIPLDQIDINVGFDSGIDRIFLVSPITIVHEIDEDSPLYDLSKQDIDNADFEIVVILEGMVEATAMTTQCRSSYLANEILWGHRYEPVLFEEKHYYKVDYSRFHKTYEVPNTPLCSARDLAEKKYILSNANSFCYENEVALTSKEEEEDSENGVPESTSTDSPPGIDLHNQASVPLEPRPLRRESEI
# Voltage-gated inwardly rectifying potassium channel KCNH2 (Homo sapiens), sequence (Q12809 whole entry, looked up): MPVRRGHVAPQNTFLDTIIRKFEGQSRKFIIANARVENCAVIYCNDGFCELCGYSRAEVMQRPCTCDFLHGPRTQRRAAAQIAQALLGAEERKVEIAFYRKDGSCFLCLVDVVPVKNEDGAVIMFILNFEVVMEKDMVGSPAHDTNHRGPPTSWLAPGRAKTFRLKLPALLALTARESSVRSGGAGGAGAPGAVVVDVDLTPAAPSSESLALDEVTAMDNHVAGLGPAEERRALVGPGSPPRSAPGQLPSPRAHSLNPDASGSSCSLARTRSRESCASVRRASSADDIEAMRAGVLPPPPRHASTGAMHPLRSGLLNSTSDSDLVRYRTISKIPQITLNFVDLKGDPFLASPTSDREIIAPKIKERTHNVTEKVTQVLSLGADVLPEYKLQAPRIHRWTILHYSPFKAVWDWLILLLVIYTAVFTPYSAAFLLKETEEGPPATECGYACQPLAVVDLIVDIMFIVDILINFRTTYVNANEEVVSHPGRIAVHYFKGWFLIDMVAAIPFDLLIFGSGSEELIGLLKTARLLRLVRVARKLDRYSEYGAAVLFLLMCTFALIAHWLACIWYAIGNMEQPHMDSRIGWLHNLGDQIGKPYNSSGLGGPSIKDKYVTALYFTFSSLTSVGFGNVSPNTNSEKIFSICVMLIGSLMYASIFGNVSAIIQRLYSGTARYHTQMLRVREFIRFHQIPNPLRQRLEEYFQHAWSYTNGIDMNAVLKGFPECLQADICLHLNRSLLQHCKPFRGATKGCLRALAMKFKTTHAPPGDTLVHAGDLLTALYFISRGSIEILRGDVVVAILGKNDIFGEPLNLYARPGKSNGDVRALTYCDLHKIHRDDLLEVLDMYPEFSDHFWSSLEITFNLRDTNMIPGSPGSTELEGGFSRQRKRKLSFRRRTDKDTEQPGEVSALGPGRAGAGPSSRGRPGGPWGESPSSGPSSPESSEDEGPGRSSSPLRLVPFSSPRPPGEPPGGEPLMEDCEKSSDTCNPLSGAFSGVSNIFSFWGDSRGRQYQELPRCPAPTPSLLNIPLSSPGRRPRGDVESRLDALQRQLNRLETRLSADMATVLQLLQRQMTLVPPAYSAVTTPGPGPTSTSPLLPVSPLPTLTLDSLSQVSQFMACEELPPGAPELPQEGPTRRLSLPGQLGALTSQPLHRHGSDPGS
# Potassium voltage-gated channel subfamily KQT member 1 (Homo sapiens), sequence (P51787 whole entry, looked up): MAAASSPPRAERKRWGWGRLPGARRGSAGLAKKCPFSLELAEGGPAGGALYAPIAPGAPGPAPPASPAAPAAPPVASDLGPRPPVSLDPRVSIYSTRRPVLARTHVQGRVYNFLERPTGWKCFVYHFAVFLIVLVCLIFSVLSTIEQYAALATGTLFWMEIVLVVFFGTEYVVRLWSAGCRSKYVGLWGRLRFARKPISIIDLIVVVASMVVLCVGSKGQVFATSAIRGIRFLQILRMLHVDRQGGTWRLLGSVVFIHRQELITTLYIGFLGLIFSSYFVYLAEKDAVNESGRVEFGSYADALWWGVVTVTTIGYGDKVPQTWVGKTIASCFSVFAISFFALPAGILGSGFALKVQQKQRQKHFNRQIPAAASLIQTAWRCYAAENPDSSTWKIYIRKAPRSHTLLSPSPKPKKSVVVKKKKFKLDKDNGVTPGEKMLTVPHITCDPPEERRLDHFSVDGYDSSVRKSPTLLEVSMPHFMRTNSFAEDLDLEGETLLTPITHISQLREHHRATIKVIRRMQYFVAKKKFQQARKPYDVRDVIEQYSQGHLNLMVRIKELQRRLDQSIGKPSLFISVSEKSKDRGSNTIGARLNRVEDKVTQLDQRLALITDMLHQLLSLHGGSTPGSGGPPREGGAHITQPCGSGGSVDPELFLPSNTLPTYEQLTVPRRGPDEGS
smiles,measurement,setting,value
Cc1cc(C)nc(SCc2nnc(SCC(=O)OC3CCCCC3)o2)n1,"Tl flux remaining, % of negative control (hits give low values)",[1],28% (active)
same,outcome,[2],inactive
same,outcome,[3],inactive
same,outcome,[4],inactive
same,inhibition,[5],82.2% (active)
COc1ccc(CCNCc2c(-c3ccccc3)n(C)c3ccccc23)cc1,"Tl flux remaining, % of negative control (hits give low values)",[1],33.5% (active)
same,FluxOR signal as % of negative control (100 = no effect),[2],72% (active)
CN1CCN(CCCCOc2ccccc2-c2ccccc2)CC1,"Tl flux remaining, % of negative control (hits give low values)",[1],48.5% (active)
same,outcome,[2],inactive
same,outcome,[3],inactive
same,outcome,[4],inactive
same,inhibition,[5],27.4% (active)
Cc1ccc(-c2nn(-c3ccccc3)cc2/C=C2\SC(=S)N(CCCCCC(=O)O)C2=O)o1,outcome,[1],inactive
same,FluxOR signal as % of negative control (100 = no effect),[2],75% (active)
COc1cccc(NC(=O)C2C(c3ccccc3)C2(Cl)Cl)c1 (configuration not stated),outcome,[1],inactive
same,outcome,[2],inactive
same,activity increase over 3SD of controls,[6],-15.2%
same,activation over 3SD threshold,[7],4.2% (active)
same,"potentiation, less the hit threshold",[8],7% (active)
same,activity over 3SD threshold,[9],-29.8%
same,outcome,[10],inactive
CC(C)(c1ccccc1)c1ccc(OCCN)cc1,"Tl flux remaining, % of negative control (hits give low values)",[1],30.5% (active)
same,outcome,[2],inactive
same,outcome,[3],inactive
same,outcome,[4],inactive
same,inhibition,[5],36.1% (active)
C=CCNC(=S)/N=c1/ccccn1Cc1ccccc1,"Tl flux remaining, % of negative control (hits give low values)",[1],64% (active)
same,outcome,[2],inactive
CCc1ccccc1NC(=O)[C@@H]1CCC(=O)N1C1OC(=O)c2c1ccc(OC)c2OC (some centres not stated),outcome,[1],inactive
same,outcome,[2],inactive
same,activity increase over 3SD of controls,[6],82.8% (active)
same,activation over 3SD threshold,[7],55% (active)
same,"potentiation, less the hit threshold",[8],-19.6%
same,activity over 3SD threshold,[9],-22%
Cc1ccc(Nc2c3c(nc4ccccc24)CCC3)cc1,"Tl flux remaining, % of negative control (hits give low values)",[1],16% (active)
same,outcome,[2],inactive
same,inhibition,[3],61% (active)
same,outcome,[4],inactive
same,inhibition,[5],83.9% (active)
CC1(c2ccccc2Cl)NC(=O)N(CC(=O)NC(=O)NCc2ccco2)C1=O (configuration not stated),outcome,[1],inactive
same,outcome,[2],inactive
same,activity increase over 3SD of controls,[6],15.2% (active)
same,activation over 3SD threshold,[7],-28.7%
same,"potentiation, less the hit threshold",[8],-11.8%
same,activity over 3SD threshold,[9],-15.3%
Cc1ccc(S(=O)(=O)N2CCN(C(=O)COC(=O)c3c(C)cc(C)cc3C)CC2)c(C)c1,outcome,[1],inactive
same,outcome,[2],inactive
same,activity increase over 3SD of controls,[6],-0.8%
same,activation over 3SD threshold,[7],-20.8%
same,"potentiation, less the hit threshold",[8],14.7% (active)
same,activity over 3SD threshold,[9],-17.6%
same,outcome,[10],inactive
